Source: publication PMC7819943, “Rice protein-binding microarrays: a tool to detect cis-acting elements near promoter regions in rice”
The full ranking holds about 39,000 sequences; the median of “fluorescence intensity (a.u.)” is about 4,300, and the highest 2% start at about 39,000. The entries come from a sample that favours the highest values as a whole.

Target: T1, OsSMF1 (Oryza sativa, UniProt Q6ZLB0 1-436)
T1 sequence: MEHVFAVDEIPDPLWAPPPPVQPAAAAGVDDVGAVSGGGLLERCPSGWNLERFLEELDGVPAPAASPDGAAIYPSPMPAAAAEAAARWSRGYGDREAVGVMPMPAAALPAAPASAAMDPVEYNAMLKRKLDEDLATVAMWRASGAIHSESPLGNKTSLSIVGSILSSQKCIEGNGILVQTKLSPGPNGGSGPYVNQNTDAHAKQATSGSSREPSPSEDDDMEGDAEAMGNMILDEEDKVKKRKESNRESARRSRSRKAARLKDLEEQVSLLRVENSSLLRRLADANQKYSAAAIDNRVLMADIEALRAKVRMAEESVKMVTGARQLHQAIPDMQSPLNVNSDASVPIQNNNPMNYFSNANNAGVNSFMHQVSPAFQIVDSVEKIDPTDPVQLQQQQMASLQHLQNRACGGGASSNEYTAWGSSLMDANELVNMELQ
Assay: protein-binding microarray (RPBM); PBS, 2% BSA, 51.3 ng/ul salmon testes DNA, 50 uM zinc acetate, 200 nM TF, 25 C, 1 h; high values mean tight binding
Conditions: protein: recombinant; tags: N-terminal polyhistidine and DsRed monomer fusion (pET32a); chain copies: 2; label: CyDye5-dUTP incorporated in the synthesized complementary strand; 3' TTTTT single-stranded linker to array surface; dsDNA, one strand shown
Method in brief: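 Ni–NTA purification followed expression in E. coli BL21-CodonPlus of transcription factors fused N-terminally to a polyhistidine tag and DsRed. At 200 nM in PBS with 2% BSA, salmon testes DNA and 50 µM zinc acetate, the protein was incubated for 1 h at 25 °C with a custom Agilent array that had been primer-extended with Cy5-dUTP and blocked with 2% BSA. After washing, the array was read on an Axon 4000B scanner. The binding signal is per-feature fluorescence intensity in arbitrary units.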

| Sequence | binding signal |
| --- | --- |
| CCATTCCCAAAAGCAAAGCGAACCTAAGCTCGCTTCGTCTCGGAGTCACCTAGTGCAG | 21000 fluorescence intensity (a.u.) |
| ATGAGTGTGAGTGTGGCATGCGTGCATGTGTAATAGTAAACGGAGTCACCTAGTGCAG | 3480 fluorescence intensity (a.u.) |
| TTTCCCTGATAATAATAACCGACACGCGTAAGCTCTTGAACGGAGTCACCTAGTGCAG | 3360 fluorescence intensity (a.u.) |
| GCCGTGCCGTGCCGTGCCGGCCCGCGGGCTCGGCCAGCGGCGGAGTCACCTAGTGCAG | 30700 fluorescence intensity (a.u.) |
| GGCGGCAGCGACGGCGGAGGCGAGGGAGGGGAGGCGGCGGCGGAGTCACCTAGTGCAG | 3930 fluorescence intensity (a.u.) |
| TATAAGCACAATGCAGCCTAGTTGTTGCCGTGACCTGAGTCGGAGTCACCTAGTGCAG | 3180 fluorescence intensity (a.u.) |
| TTCTATTCTCCCAAAATTCCTATAGAACGAGATATTCCATCGGAGTCACCTAGTGCAG | 22200 fluorescence intensity (a.u.) |
| TACTTCTACCTACCTTACCAAGTCCTGACAGTTACAACGTCGGAGTCACCTAGTGCAG | 55400 fluorescence intensity (a.u.) |
| CCACATCGGATGCCACGTCAGCCCTAGCCACATCAGCGCACGGAGTCACCTAGTGCAG | 38500 fluorescence intensity (a.u.) |
| ATATATTGACAAGGCAATGACATAGATAGCTAGACATATCCGGAGTCACCTAGTGCAG | 3190 fluorescence intensity (a.u.) |
| GTATTGATGTTCTTACCATAAAAGTAACTCCATGAAAGAACGGAGTCACCTAGTGCAG | 41100 fluorescence intensity (a.u.) |
| CTTGTTTCACCTGTCATACACACGTTACGTCTTAGAGTCCCGGAGTCACCTAGTGCAG | 5140 fluorescence intensity (a.u.) |
| CCCTTACACCGCCCTGTGAACAGTCACTGACAATCCTGGCCGGAGTCACCTAGTGCAG | 4330 fluorescence intensity (a.u.) |
| GGCGGCGGCGGAGAAGGAGAGGCCGCCCGCCGCGTGGCGCCGGAGTCACCTAGTGCAG | 6420 fluorescence intensity (a.u.) |
| TTACTGGTGATATTTATTTTGACAAGTGCTTTTATTTGTACGGAGTCACCTAGTGCAG | 3930 fluorescence intensity (a.u.) |
| GGACACACACCCACACGCGCATCCATCCATCCATCCATCCCGGAGTCACCTAGTGCAG | 3220 fluorescence intensity (a.u.) |
| AGTATCTCTTTCACAAAAGCCTACGTCATCTTTAAATTAGCGGAGTCACCTAGTGCAG | 5060 fluorescence intensity (a.u.) |
| CACGTAAGCGTCACGTCAATGCCACGTGGGACGGTGACCTCGGAGTCACCTAGTGCAG | 27900 fluorescence intensity (a.u.) |
| CGTGCGACCCAGATCTCGCCACGTATGCGCGCGGATCGGCCGGAGTCACCTAGTGCAG | 10800 fluorescence intensity (a.u.) |
| CGACGCGGCGGCGAAAAGTCGGCGAACTGCGGCGAGGTGGCGGAGTCACCTAGTGCAG | 30100 fluorescence intensity (a.u.) |
| AAAATTATTAACTTCTTGTTTCGATCACCCTAATAAATAGCGGAGTCACCTAGTGCAG | 41000 fluorescence intensity (a.u.) |

| Sequence | binding signal |
| --- | --- |
| AACCAGCCACGTAGGCGCCACGTCAGCCAAAACTGCTATCCGGAGTCACCTAGTGCAG | 35900 fluorescence intensity (a.u.) |
| TCGCCGGGCTTCTCTACGAGTACCTCGTCATCCCGTCCACCGGAGTCACCTAGTGCAG | 5700 fluorescence intensity (a.u.) |
| GTAGAAGACCGGCGGAAAGTGTGAGGAGGGTGACAAGGGGCGGAGTCACCTAGTGCAG | 3420 fluorescence intensity (a.u.) |
| ATCCATTGCTGCTTTCAGCTGAGTCACCAACTCCTATCCACGGAGTCACCTAGTGCAG | 14100 fluorescence intensity (a.u.) |
| CCCACGTGAGTAAGCTCCTCCCTGCTGGTTTGATTCCCTTCGGAGTCACCTAGTGCAG | 4650 fluorescence intensity (a.u.) |
| GGAGCTGAGGAGGGACAGCGAGCCAGCGAGGGAGGTGGGGCGGAGTCACCTAGTGCAG | 3160 fluorescence intensity (a.u.) |
| CCTCCGACATCTCCAGCCAATTCCAGCTCAGCTCTCGCCGCGGAGTCACCTAGTGCAG | 4150 fluorescence intensity (a.u.) |
| CCACCACGTACAGTGCTTTCCTAGGCAGAAGCCCACTATCCGGAGTCACCTAGTGCAG | 3490 fluorescence intensity (a.u.) |
| AATGAAATTAAACACACCCAACAAAATAAAAGACCAAACCCGGAGTCACCTAGTGCAG | 3140 fluorescence intensity (a.u.) |
| GCCCATGTACGATGACGTGTACCCTATTGTCTTCTACTAGCGGAGTCACCTAGTGCAG | 21600 fluorescence intensity (a.u.) |
| CATCGTCCGCCGTGACACGCTGGCGGAGTCCGTGGTGCTACGGAGTCACCTAGTGCAG | 5010 fluorescence intensity (a.u.) |
| TCCGAACATCCGCGTGTCTGCTTCTGCGCCAGCCCGAGCCCGGAGTCACCTAGTGCAG | 44300 fluorescence intensity (a.u.) |
| CTTGCCGTCGACGCGAAGGAACCGCCACCCGACGTCAGCTCGGAGTCACCTAGTGCAG | 5610 fluorescence intensity (a.u.) |
| TGCAGCCGCCGACGCGGCGCGCCGACGCGATCTGAAACCCCGGAGTCACCTAGTGCAG | 3940 fluorescence intensity (a.u.) |
| GCTGGCCCATCTCCTTGCCCACCCATGGGCCTGAAAGCCGCGGAGTCACCTAGTGCAG | 49900 fluorescence intensity (a.u.) |
| CCATATAGGAATTTAAAACTAACTAAAATTCGGAATAAACCGGAGTCACCTAGTGCAG | 3400 fluorescence intensity (a.u.) |
| AGAGCAAGGCGCCGGTGGTGCTCATCAAGCCGTCGGCGACCGGAGTCACCTAGTGCAG | 63100 fluorescence intensity (a.u.) |
| CTCACCACCACCGTCGTCATCGTCGTCGTCACCCTCCTCCCGGAGTCACCTAGTGCAG | 6620 fluorescence intensity (a.u.) |
| GCCTCCACCTCGCTGCTGCTCCGCCAGCTAGTAGCCGCCACGGAGTCACCTAGTGCAG | 3350 fluorescence intensity (a.u.) |
| GCAACCACCGTGACGCCGCCGCGCGCCCACTGGAACACGTCGGAGTCACCTAGTGCAG | 5010 fluorescence intensity (a.u.) |
| GTCTTTCTTCAATTGTTATTATTGTCATAAATCAGGAGAACGGAGTCACCTAGTGCAG | 22600 fluorescence intensity (a.u.) |
